Assay results published in PubChem BioAssay (NCI).
Compounds without any hit were thinned out: in the full panel of roughly 83,000, 20% have a hit.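 Method: cells in 96-well plates; compound added at one concentration; 48 h incubation; percent growth measured; values under 10 scored active.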 The source made the active and inactive calls.

Tests used:
Assay in all cases: NCI-60 one-dose screen, 48 h (100 = growth as untreated, 0 = no growth, -100 = all killed)
Conditions in all cases: 10 µM
[1] = test system: HCT-15 colon
[2] = test system: HT29 colon
[3] = test system: SNB-75 CNS
[4] = test system: SNB-19 CNS
[5] = test system: U251 CNS
[6] = test system: PC-3 prostate
[7] = test system: SK-MEL-5 melanoma
[8] = test system: UACC-62 melanoma
[9] = test system: LOX IMVI melanoma
[10] = test system: SK-MEL-28 melanoma

Measured: growth

O=C(c1ccccc1)C(Sc1ccccc1)c1ccccc1 (stereo not given)
inactive: [1] 60.7% | [2] 45.6% | [3] 101% | [4] 110% | [5] 79.4% | [6] 73% | [7] 108% | [8] 83.5% | [9] 74.5% | [10] 94.1%

Cc1ccc(S(=O)(=O)Oc2ccccc2-c2ccccc2)cc1
active: [2] 5.05% | [3] -12.1% | [7] 5.97%
inactive: [1] 23.2% | [4] 42.8% | [5] 24.8% | [6] 42.4% | [8] 37.1% | [9] 36% | [10] 30.8%

CNC(=O)c1cc(Oc2ccc(NC(=O)Nc3ccc(Cl)c(OC(C)C)c3)c(F)c2)ccn1
active: [7] 4.12%
inactive: [1] 41.4% | [2] 41.6% | [3] 75.3% | [4] 66.3% | [5] 58.8% | [6] 32.4% | [8] 34.2% | [9] 45.2% | [10] 70.7%

O=C/C=C/c1ccc([N+](=O)[O-])cc1Cl
inactive: [1] 98% | [2] 97.4% | [3] 101% | [4] 105% | [5] 100% | [6] 86.6% | [7] 100% | [8] 96.5% | [9] 47.8% | [10] 102%

Cc1ccc(-n2c(-c3cc4c([nH]c5ccccc54)c(-c4cccc(O)c4)n3)n[nH]c2=S)cc1
inactive: [6] 19.4%
active: [1] 2.88% | [2] -44% | [3] 5.15% | [4] 4.47% | [5] -3.05% | [7] -17.5% | [8] -40.3% | [9] -77% | [10] 7.56%

O=S(=O)(NCCO)c1ccc(OCCOc2ccc(S(=O)(=O)NCCO)cc2)cc1
inactive: [1] 103% | [2] 100% | [3] 95% | [4] 102% | [5] 93.7% | [6] 89.1% | [7] 96.5% | [8] 95.2% | [9] 96.6% | [10] 105%

COc1cc(-c2nc3ccc(C)cc3[nH]2)ccc1OCc1nnc(-c2ccc(CC(C)C)cc2)o1
inactive: [1] 73.8% | [2] 73.3% | [3] 83.9% | [4] 94.6% | [5] 75.6% | [6] 88.1% | [7] 85.7% | [8] 90.3% | [9] 103% | [10] 87.8%

COc1c(-c2c3sc(=O)[nH]c3nc3c2c(=O)[nH]n3C(C)C)cc2c(c1OC)OCO2
inactive: [1] 99.6% | [2] 102% | [3] 92.7% | [4] 98.7% | [5] 97.9% | [6] 92.6% | [7] 102% | [8] 99.4% | [9] 92.3% | [10] 112%

COCCNCC(O)Cn1c2ccc(Cl)cc2c2cc(Cl)ccc21 (stereo not given)
active: [1] -54.1% | [2] -15.5% | [5] -5.49% | [6] 8.25% | [7] -96.1% | [8] -73.3% | [9] -31.4% | [10] -26.3%
inactive: [3] 40.7% | [4] 24%

Cc1ccc(Cl)cc1Nc1nc(C(F)(F)F)ccc1C(=O)N/N=C/c1c(Cl)cccc1Cl
active: [5] 2.72% | [6] -18.2% | [7] -74.4% | [8] -17.6% | [9] -22.3%
inactive: [1] 10.4% | [2] 16.6% | [3] 26.1% | [4] 10.6% | [10] 18.7%

COc1cc(-c2c(C#N)c(N)n3c(nc4ccccc43)c2C#N)cc(Br)c1OC
active: [3] -8.28%
inactive: [1] 63.9% | [2] 32.1% | [4] 57.4% | [5] 25.3% | [6] 37.2% | [7] 35.8% | [8] 55.2% | [9] 52.9% | [10] 57.5%

Clc1ccc(-c2nc(-c3cccs3)cn3ccnc23)cc1
inactive: [1] 31.2% | [2] 41.6% | [3] 68.1% | [4] 88.6% | [5] 82.5% | [6] 62.4% | [7] 53.2% | [8] 60.2% | [9] 61.4% | [10] 92.5%

Nc1cc(O)cc(O)c1
inactive: [1] 97.9% | [2] 95% | [3] 91.8% | [4] 96.5% | [5] 104% | [6] 96.6% | [7] 109% | [8] 94.7% | [9] 95% | [10] 101%

COc1cc(C2c3cc4c(cc3C(O)C(CO)C2CO)OCO4)cc(OC)c1OC (stereo not given)
active: [2] 5.41% | [3] -4.31%
inactive: [1] 61.2% | [4] 35.8% | [5] 22.3% | [6] 25.3% | [7] 11.1% | [8] 40.8% | [9] 43.8% | [10] 44.1%

CC(C)OP(=O)(O)c1ncc(-c2ccc(C(F)(F)F)cc2)c(NC2CCCCCC2)n1
inactive: [1] 95.4% | [2] 47.5% | [3] 73% | [4] 71.3% | [5] 30.4% | [6] 24.2% | [7] 43% | [8] 31.6% | [9] 64.6% | [10] 51.4%

CC(C)(C)CC(C)(C)c1ccc(O)c(Cc2ccc(Cl)cc2Cl)c1
active: [1] -78.7% | [2] -92.4% | [3] -77.7% | [4] -82.9% | [5] -95.3% | [6] -65.2% | [7] -95.1% | [8] -87.9% | [9] -95.4% | [10] -84.9%

CC(C)(C)c1ccc(OCCCCCCN2CCNCC2)cc1
inactive: [2] 25% | [3] 53.7% | [4] 66.2% | [5] 30.7% | [6] 39.6% | [7] 50.4% | [10] 59.1%
active: [1] 6.25% | [8] -32.2% | [9] -16.7%

COc1cc(-c2nc3ccccc3[nH]2)ccc1OCc1nnc(-c2ccc(Br)cc2)o1
inactive: [1] 45.3% | [2] 70.7% | [3] 104% | [4] 104% | [5] 83.9% | [6] 96.2% | [7] 75% | [8] 92.7% | [9] 92.6% | [10] 93.2%

O=S(=O)(O)C1(O)CCCCC1
inactive: [1] 87.3% | [2] 59% | [3] 82.3% | [4] 87.8% | [5] 99.3% | [6] 77.6% | [7] 92.9% | [8] 96.8% | [9] 97.7% | [10] 102%

NC(=O)c1ccc(Br)o1
inactive: [1] 94.1% | [2] 95.7% | [3] 95.3% | [4] 109% | [5] 105% | [6] 102% | [7] 102% | [8] 101% | [9] 98.1% | [10] 107%

c1ccc(COCC[P+](c2ccccc2)(c2ccccc2)c2ccccc2)cc1
inactive: [1] 71.9% | [10] 14.6%
active: [2] 1.21% | [3] -5.5% | [4] 9.79% | [5] 5.43% | [6] -4.87% | [7] -72% | [8] 2.32% | [9] -32.2%

CCC(OC(=O)CC(C)C)c1ccccc1 (stereo not given)
inactive: [1] 101% | [2] 93.6% | [3] 91.1% | [4] 105% | [5] 86.9% | [6] 94.8% | [7] 100% | [8] 102% | [9] 96.1% | [10] 106%

CCc1c(C(=O)NCc2c(O)ccc3cccc(O)c23)[nH]c(C)c1C(C)=O
inactive: [1] 14% | [2] 58.2% | [3] 56.6% | [4] 53% | [5] 33.4% | [6] 27.4% | [8] 15.4% | [9] 16.2% | [10] 37.5%
active: [7] 1.58%

c1ccc(C2CCCCC2)c(OCCCCCN2CCNCC2)c1
active: [1] -34.7% | [2] 3.84% | [8] -51.3% | [9] -35% | [10] -15.8%
inactive: [3] 48.3% | [4] 71.1% | [5] 26.1% | [6] 43.6% | [7] 16.5%

O=C1NN(c2ccccc2)C(c2cccnc2)=N/C1=C\c1cccnc1
inactive: [1] 93.9% | [2] 97.2% | [3] 79.6% | [4] 92.7% | [5] 102% | [6] 92.1% | [7] 91.8% | [8] 86.1% | [9] 82.9% | [10] 116%

CCCN(CCC)CCCNC(=O)c1cc2c(-c3ccc(OC)c(OC)c3)nn(C)c2s1
active: [5] 9.87% | [7] -60.8%
inactive: [1] 24.7% | [2] 56.5% | [3] 22.7% | [4] 35% | [6] 16.1% | [8] 14.1% | [9] 10.2% | [10] 37.6%

CC(=O)/C(=C\c1ccc(Cl)cc1)c1ccccc1
active: [2] 2.71% | [7] -35.6% | [9] 0.385%
inactive: [1] 10.3% | [3] 37.4% | [4] 29.7% | [5] 13.6% | [6] 21.9% | [8] 29.2% | [10] 65%
